# The list is not random: actives were taken first. Their share in the collection is about 3.2%.
# aDG glyco act: increases alpha dystroglycan glycosylation; Pro5-aDG cells, alpha-DG glycosylation AlphaScreen (IIH6); 0% Pro5, 100% B10-LARGE cell signal; activation, % at 10 µM; actives 0.22% (n = 360,000);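 active = activation of at least 8% versus controls, or a plate z-score of at least 8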;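 also: Pro5 are CHO cells carrying HIG-tagged alpha-DG that lacks glycosylation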
# FAS-TE inh: blocks the thioesterase domain of human fatty acid synthase | inhibition, % at 15 µM | actives 0.67% (n = 360,000) | P49327 | recombinant FAS-TE, OMFH fluorogenic substrate, fluorescence endpoint | AID 602261;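 active = compounds whose normalised, plate-corrected inhibition of enzyme fluorescence in the single-dose primary screen is 50% or more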;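 also: 0% = DMSO with enzyme and 100% = substrate without enzyme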
# CRFBP-R2 block: CRF-BP/CRF-R2 complex antagonism; HEK293 CRF-R2/CRF-BP, CRF-induced calcium fluorescence; inhibition, % at 11.8 µM; actives 0.59% (n = 350,000);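 active = inhibition of the ligand-induced calcium signal above about 50% at the single tested concentration, limit read from the data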
# CRFR2-BP ag: agonists of human CRF-binding protein/CRF-R2 receptor complex. HEK293 CRF-R2/CRF-BP, calcium dye fluorescence (FLIPR); percent of saturating CRF peptide response. activation, % at 13.2 µM. actives 0.46% (n = 350,000). AID 588473;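 active = activation of at least 50%, plus an integration ratio under a set limit after plate pattern correction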;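 also: plate controls were neutral control wells without compound for no effect and CRF at EC100 for full effect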
# H9c2 protect: myocardial damage modulation in H9c2 cells; H9c2 cardiomyocytes, H2O2 injury protection, ATPLite, 2 h; actives 0.63% (n = 360,000); protection from H2O2 cell death, % at 20 µM;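 active = compounds giving at least 50% protection of heart cells from peroxide-induced death in the single-dose screen, raw or plate-pattern-corrected value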;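 also: 0% = DMSO wells with peroxide and 100% = DMSO wells without peroxide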
# PfG6PD inh: PfG6PD (Plasmodium falciparum) enzyme inhibition | inhibition, % at 20 µM | PfGluPho enzyme, NADPH resazurin-diaphorase fluorescence | actives 0.78% (n = 350,000);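 active = inhibition reaching at least a set limit at 20 µM in the primary screen, cut at about 59% in these data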;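 also: 0% = DMSO wells with substrate and 100% = DMSO wells lacking glucose-6-phosphate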
# Starred values were filed as active, the others as inactive; · = not tested or not shown.
SMILES,aDG glyco act,FAS-TE inh,CRFBP-R2 block,CRFR2-BP ag,H9c2 protect,PfG6PD inh
Cc1cccc(C(=O)NC(C(=O)Nc2nc(-c3ccccn3)cs2)C(C)C)c1 (stereo unspecified),3,-1,6,1,66*,3
C=CCOC(=O)C1=C[C@@H](c2coc3ccccc3c2=O)[C@H](CCCO)[C@@H](OCC)O1,0,-6,7,-2,-2,-5
O=c1oc2ccccc2cc1-c1nc(-c2cccs2)cs1,0,-35,-27,15,16,-5
CCCNCCC(c1ccco1)c1ccccc1OC (stereo unspecified),0,-8,56*,0,2,-7
CN(C)c1ccc(C=C2SC(=S)NC2=O)cc1,0,-85,-90,132*,-10,-26
O=C(COc1nsnc1N1CCOCC1)N/N=C/c1ccccc1O,1,-4,-29,0,73*,-28
O=C(COC(=O)C1(c2ccc(F)cc2)CCCC1)NCc1ccco1,0,10,14,2,0,-1
C[C@H](CO)N1C[C@H](C)[C@@H](CN(C)S(=O)(=O)c2ccc(F)cc2)Oc2ccc(NC(=O)Nc3ccc4c(c3)OCO4)cc2C1=O,0,10,1,-1,62*,34
O=[N+]([O-])c1ccc(Oc2cccc(C(F)(F)F)c2)nc1,0,-6,-3,-3,5,2
CCN1CCN(C(=O)c2ccc(N3CC4CC(C3)c3cccc(=O)n3C4)c([N+](=O)[O-])c2)CC1 (stereo unspecified),0,-5,1,1,8,10
COc1nnc(-c2ccc(N3CCCCC3)c(N)c2)c2ccccc12,1,8,0,0,-14,2
O=C(N/N=C/c1c(O)ccc2ccccc12)c1ccc(CO)nc1,0,2,-36,30,59*,-6
O=[N+]([O-])c1ccc(COc2ccc(CN3CCOCC3)cc2)cc1,0,-1,-3,3,-26,-4
Cc1nn(-c2ccccc2)c(N2CCCC2)c1/C=N/Nc1ccc(S(N)(=O)=O)cc1[N+](=O)[O-],-1,19,60*,0,6,14
CCC(=O)Nc1ccc(C(=O)COC(=O)C(CCSC)NC(=O)COc2ccccc2)cc1 (stereo unspecified),0,2,-3,2,0,0
CC(=O)c1sc2nsc(SCCN3CCCCC3)c2c1N,0,1,-7,1,5,43
CCNC(=S)N1CCC(C(O)(c2ccccc2)c2ccccc2)CC1,0,-3,0,-1,-4,3
CCCN1C(=O)/C(=C\C=C2/Sc3ccccc3N2CCO)SC1=S,0,0,-3,19,-6,25
c1ccc(C(c2ccccc2)N2CCN(Cc3nc(-c4cnccn4)no3)CC2)cc1,0,4,-2,-1,-4,-12
COc1ccccc1CN(C)C(=O)c1cc(-c2cc(OC)c(OC)c(OC)c2)nc2ccccc12,0,22,-13,0,50*,22
COc1ccc(/C=C/C(=O)C23CC4CC(CC(C4)C2)C3)cc1CN1CCOCC1,0,12,-34,-2,-1,9
CCCC(NC(=S)NCC1CCCO1)C12CC3CC(CC(C3)C1)C2 (stereo unspecified),2,19,0,-3,-18,2
Cc1cc(C)nc(N/N=C/c2cc(C)n(CC(F)(F)F)c2C)n1,5,-1,3,0,-4,13
N#CC(C#N)=C1C=C2C=C(N3CCCCCC3)CCC2CC1 (stereo unspecified),0,-152,-170,216*,-9,-19
O=C(OCCN1C(=O)c2cccc3c(N4CCOCC4)ccc(c23)C1=O)c1ccc(Cl)cc1Cl,1,-92,-161,176*,-5,-4
SMILES,aDG glyco act,FAS-TE inh,CRFBP-R2 block,CRFR2-BP ag,H9c2 protect,PfG6PD inh
c1ccc(-c2noc(CN3CCN(c4cnccn4)CC3)n2)cc1,2,0,74*,0,3,-15
CCOCc1cc(CN2CCCC(CNC(=O)c3ccco3)C2)ccc1OC (stereo unspecified),0,-4,76*,-1,4,14
C[C@H](CO)N1C[C@H](C)[C@@H](CN(C)S(=O)(=O)c2ccccc2)Oc2ccc(NC(=O)Nc3ccccc3)cc2C1=O,0,6,23,0,76*,15
CC(NCc1cc(Br)ccc1OCC(N)=O)C12CC3CC(CC(C3)C1)C2 (stereo unspecified),1,0,-15,-1,8,10
CCOc1cc(NC(=O)c2ccco2)c(OCC)cc1NC(=O)c1cc(OC)c(OC)c(OC)c1,0,-1,-12,-1,15,-4
COC(=O)c1c(NC(=O)CSc2ccccc2N)sc(C)c1C,1,13,-13,0,4,-1
Cc1ccc(NS(=O)(=O)c2csc(C(N)=O)c2)cc1C,0,1,2,-2,-8,1
OCCN1CCN(c2ncnc3c2ncn3[C@H]2CN(Cc3ccc(-c4ccccc4)cc3)C[C@@H](CO)O2)CC1,2,0,·,·,-1,·
O=C(NC1CCCC1)C1CCC(CNS(=O)(=O)c2ccc(F)cc2)CC1 (stereo unspecified),0,-6,89*,-2,1,-13
CCOC(=O)c1ccc(CNC(=O)Cn2nnc(-c3ccccc3)n2)o1,1,-5,-100,143*,0,7
COC(=O)c1cc(OC)c(OC)cc1NC(=O)c1ccc(C)o1,0,0,5,-1,50*,2
CCCSc1n[nH]c(NC(C)=O)n1,0,-10,56*,-1,-8,5
Nc1nnc(SCc2cc3c(cc2Cl)OCO3)s1,0,-9,59*,-3,-4,0
COc1ccc2[nH]c(=O)c(-c3nnn(-c4ccc(F)cc4)n3)cc2c1,0,-3,3,15,56*,24
C#CCCC(=O)c1ccccc1/C=[N+](\[O-])c1ccccc1,0,7,1,-2,-1,30
O=C(O)CNC(=O)/C(=C/c1cccc([N+](=O)[O-])c1)NC(=O)c1ccco1,0,-11,15,0,1,-16
Cc1[nH]nc(SCC(=O)NCc2ccc(F)cc2)c1[N+](=O)[O-],0,-7,7,0,-1,3
COc1ccc(/C=N/Nc2ccc(C(=O)O)cc2)cc1Br,0,0,33,-2,9,-2
COc1ccc2cc(-c3ccccc3)c(=O)oc2c1,0,4,9,1,-10,-7
CCCCC(C(=O)O)C(C)CC(=O)Nc1nncs1 (stereo unspecified),0,-2,77*,3,-2,-22
Cn1cnnc1SCc1ccc(C(=O)N=Nc2c(O)n(Cc3ccc(Cl)cc3)c3ccccc23)cc1,0,18,11,-2,54*,23

# Bioassay records deposited in PubChem BioAssay by Sanford-Burnham Center for Chemical Genomics.
